From PubChem BioAssay (NCATS)
Inconclusive results are not listed. Active and inactive are the calls of the source. The call rests on the fitted dose curve; in most records, active means well fitted inhibition curve with a large enough effect; inconclusive means small, poorly fitted or top-dose-only effect; inactive means flat fitted curve, though single readings scatter. Where a SMILES comes first, the peptide text is derived from it. Bridges are numbered along the chain shown (N, C = ends). [ ]: non-standard residue; d: D form. NMeY = CN[CH](Cc1ccc(O)cc1)C(=O)O

tested on: NIH3T3; assay: qHTS assay to identify novel small-molecules to repurpose for Merkel cell carcinoma treatment (AID 1296009); settings: MCC and control cell lines, CellTiter-Glo viability, 72 h; at 44.8 µM (top of the series) unless noted; further: nearly all actives have a fitted effect of over 60% in size
Procedure, shortened: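 Cells exposed to NPC (8-point) and MIPE (11-point) compound dilutions for 72 hr at 37 degree celsius; viability read by CellTiter-Glo luminescence, normalized to no-cell and DMSO in-plate controls.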

Structure (SMILES)	outcome
C=C(C(=O)O)C1CCC2(C)CCCC(C)(O)C2C1 (centres undefined)	inactive
CC1=CC(=O)[C@]2(O[C@@H]3O[C@@H](C)[C@H](O)[C@@H](O)[C@H]3OC(=O)/C=C/c3ccccc3)C=CO[C@@H](O[C@@H]3O[C@H](CO)[C@@H](O)[C@H](O)[C@H]3O)[C@H]12	inactive [at 17.4 µM]
CCC(C)C1NC(=O)C2CCCN2C(=O)C(NC(C)=O)C(C)OC(=O)C(Cc2ccc(OC)cc2)N(C)C(=O)C2CCCN2C(=O)C(C(C)C)NC1=O (centres undefined) (Ac-TPIVP[NMeY](Me); ester 1-C; configuration not given here)	inactive [at 17.4 µM]
O=C(/C=C/c1ccccc1)OC[C@]12O[C@H]1[C@@H](O)[C@@H]1C=CO[C@@H](O[C@@H]3O[C@H](CO)[C@@H](O)[C@H](O)[C@H]3O)[C@@H]12	inactive [at 17.4 µM]
